Assay outcomes (PubChem BioAssay)
tim10-1 inh – growth inhibitors of tim10-1 mutant yeast, primary screen, luminescence, uHTS; AID 463190, 2010; S. cerevisiae tim10-1 ts strain growth, BacTiter-Glo, 24 h; inhibition, % at 20 µM; actives 2.2% (n = 330,000);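 active = inhibition of at least 40%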;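 note: mutant grown at 25 °C; 0% = DMSO wells with yeast and 100% = wells holding no yeast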
NALP1 inh – NALP1 inflammasome inhibitors in reconstituted yeast, colorimetric, S. cerevisiae, triplicate retest; inhibition, % at 10 µM; actives 0.61% (n = 280,000); AID 2071, 2009; S. cerevisiae NALP1/ASC/caspase-1 growth, X-gal OD620, 72 h; in the data active = inhibition mostly above about 24%, no sharp cut-off; inactive = mostly below about 32%
NLRP3 yeast inh – NALP3 inflammasome inhibitors in reconstituted yeast, primary screen, luminescence, uHTS. Yeast reconstituted NLRP3/ASC/caspase-1, beta-gal luminescence, 24 h. inhibition, % at 10 µM. actives 0.39% (n = 330,000);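 active = inhibition of 50% or more; inactive = inhibition below 50%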;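 note: plate controls were induced DMSO wells for no effect and uninduced yeast grown without galactose for full effect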
TIM10 inh – growth inhibitors of isogenic TIM10 control yeast, primary screen, counter-screen for tim10-1 yeast inhibitor project, luminescence, uHTS; actives 1.4% (n = 330,000); inhibition, % at 10 µM; S. cerevisiae TIM10 strain growth, BacTiter-Glo luminescence, 24 h; AID 463195, 2010;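 active = inhibition of 40% or more at the single tested concentration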;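 note: wild-type TIM10 isogenic control strain grown at permissive 25 °C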
V-ATPase pHluor – regulators of yeast V-ATPase proton pumping, primary screen, pHLuorin cytosolic pH fluorescence. S. cerevisiae. response, % at 10 µM. AID 504577, 2011. actives 0.37% (n = 350,000); in the data active = response mostly above about 7.3%, no sharp cut-off; inactive = mostly below about 5.4%; note: actives read high
tim23-1 inh – growth inhibitors of tim23-1 mutant yeast, primary screen, luminescence, uHTS | AID 463212, 2010 | S. cerevisiae tim23-1 growth, BacTiter-Glo luminescence, 24 h | inhibition, % at 20 µM | actives 1.3% (n = 330,000);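 active = growth inhibition of the mutant yeast at or above 50%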;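 note: temperature-sensitive mutant grown at 25 °C; plate controls were DMSO-treated mutant yeast for no effect and medium wells lacking yeast for full effect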
tim10-1 conf – growth inhibitors of tim10-1 mutant yeast, confirmation, single concentration, luminescence, S. cerevisiae; AID 463213, 2010; actives 56% (n = 7,400); inhibition, % at 20 µM; shares compounds with tim10-1 inh; S. cerevisiae tim10-1 ts strain growth, BacTiter-Glo, 24 h;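 active = inhibition of yeast growth at or above a set limit in either of two repeat tests at 20 µM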;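 note: tim10-1 mutant grown at permissive 25 °C to find synthetic lethal compounds; 0% = DMSO yeast wells and 100% = medium wells without yeast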
Active calls of the source: *; . = no result shown. An excerpt weighted towards active compounds, which were near 4.2% of everything screened.

SMILES | tim10-1 inh | NALP1 inh | NLRP3 yeast inh | TIM10 inh | V-ATPase pHluor | tim23-1 inh | tim10-1 conf
S=C(NCC1CCCO1)N1CCN(c2nc(-c3ccccc3)cs2)CC1 (stereo unspecified) | 53* | 8 | 0 | 7 | 1 | 30 | 29
Cc1cc(/C=C\c2ccc3cc(N(C)C)ccc3[n+]2C)c(C)n1-c1ccccc1 | 70* | . | 35 | 29 | 1 | 32 | 50*
Cc1sc2nc(SCc3ccccc3)n(Cc3ccco3)c(=O)c2c1C | 7 | 17 | 11 | 0 | -7 | 16 | .
COc1ccc(S(=O)(=O)Cc2ccc(C(=O)NC3CCC(C)CC3)o2)cc1 (stereo unspecified) | 40* | 8 | 4 | 12 | -3 | 23 | 6
NC(=S)Cc1nc(-c2ccccc2)cs1 | 51* | 11 | 1 | 39 | 0 | 42 | 44*
CCCn1nc(NC(=O)c2cccs2)c2cc3cc(C)ccc3nc21 | 41* | . | 25 | 15 | -2 | 43 | 31*
COc1cc(OC)cc(C(=O)NCC(=O)OCC(=O)/C=C2/N(C)c3ccccc3C2(C)C)c1 | 17 | 29 | -2 | 1 | -1 | 11 | .
Cc1cccc(NC(=S)NC2CCCC2)n1 | 13 | 0 | 28 | 18 | -2 | 44 | .
O=C(CN1C(=O)CC(c2ccco2)Sc2ccccc21)Nc1ccc2c(c1)OCCO2 (stereo unspecified) | 19 | 7 | 24 | -12 | 1 | 16 | .
CCOc1ccc(N(Cc2ccc(OC)cc2)C(=O)c2ccco2)cc1 | 44* | 14 | -2 | 9 | 5 | 24 | 20
COc1cc(C2Nc3cccc4cccc(c34)N2)ccc1OC(C)=O | 41* | 9 | 4 | 37 | -5 | 29 | 39*
Cc1[nH]c2ccc(C(=O)N3CCN(c4cccc(Cl)c4)CC3)cc2c1C | 56* | 0 | 10 | 13 | 3 | 48 | 13
CCOC(=O)N1CCC(NC(=O)c2ccc3c(c2)N=C(CC)c2ccccc2S3)CC1 | 45* | 13 | 26 | 11 | 1 | 40 | 13
Nc1c(C(=O)c2ccc(F)cc2)oc2ccccc12 | 45* | 10 | -23 | 25 | -6 | 30 | 22
CCN1CCN(C(=O)c2cc(-c3ccc(Cl)s3)nc3ccccc23)CC1 | 39 | -12 | 21 | 15 | 3 | 29 | .
CC(C)(C)C1CCc2onc(C(=O)Nc3ccc(F)cc3F)c2C1 (stereo unspecified) | 41* | 1 | 5 | 15 | -2 | 41 | 27
O=[N+]([O-])c1ccccc1N/N=C/c1c[nH]c2ccccc12 | 69* | -7 | 37 | 33 | -2 | 33 | 57*
CCOc1ccccc1N/C(=C(/C(Cl)=C(Cl)Cl)[N+](=O)[O-])n1cncn1 | 15 | 4 | 5 | 17 | 1 | 19 | .
O=C(c1ccc2nc(N3CCOCC3)sc2c1)N1CCC(Cc2ccccc2)CC1 | 54* | -1 | 41 | 39 | -1 | 49 | 43*
Cc1ccc(-c2cnn(-c3ccccc3)c2N)cc1 | 24 | 12 | 14 | -2 | -9 | 18 | .
Clc1ccccc1C1Nc2cccc3cccc(c23)N1 | 43* | 20 | 22 | 23 | 0 | 35 | 34*
O=C(COC(=O)c1cc(Cl)ccc1[N+](=O)[O-])Nc1cccc2ccccc12 | 47* | 27 | 12 | 38 | -5 | 32 | 34*
COc1ccc(/C=C\C(=O)NCC(=O)N/N=C/c2ccc(O)cc2O)cc1 | -2 | -23 | 3 | -7 | 1 | -6 | .
O=C(c1ccc(-c2ccccc2Cl)o1)N1CCN(c2ccccc2O)CC1 | 44* | . | 12 | 16 | -4 | 48 | 28
COc1ccc2c(c1OC)C(=O)N(c1ccc(C)c(C)c1)C2=O | 14 | 10 | 32 | 1 | -1 | -12 | .
SMILES | tim10-1 inh | NALP1 inh | NLRP3 yeast inh | TIM10 inh | V-ATPase pHluor | tim23-1 inh | tim10-1 conf
CCCCNC(=S)NCc1ccc2[nH]c3c(c2c1)CCCC3 | 40* | -9 | 14 | 33 | 2 | 49 | 10
O=C(Nc1ccccc1F)c1ccc2c(c1)CCN2S(=O)(=O)c1ccccc1 | 40* | 20 | 1 | 23 | -3 | 36 | 16
c1ccc(Nc2nc(-c3ccccn3)cs2)cc1 | 46* | . | 35 | 34 | 1 | 33 | 23
CCCN(CC(=O)Nc1cc(Cl)cc(Cl)c1)CC(=O)Nc1ccc(F)c(F)c1F | 51* | 17 | 3 | 37 | 6 | 37 | 29
OCCN1CCOCCOc2ccccc2OCCOCC1 | -9 | 8 | 9 | -8 | 3 | 7 | .
CCN(CC)c1ncnc2c1nnn2C | . | . | . | . | 0 | . | .
COc1ccc(CN(CCC(C)C)S(=O)(=O)c2ccccc2Br)cc1 | 21 | . | . | -21 | 2 | 34 | .
O=C(Nc1ccccc1F)Nc1cccc2ccc(O)cc12 | 32 | 16 | 1 | 14 | -5 | 22 | .
CCOC(=O)C1=CN(Cc2cccc(F)c2)S(=O)(=O)N(C)C1c1ccccc1 (stereo unspecified) | 17 | . | . | -5 | 3 | 49 | .
COc1ccc(NC(=O)/C(C#N)=C/c2ccc(OCc3ccccc3F)cc2)cc1 | -7 | . | -2 | -14 | 0 | -26 | .
COc1cccc(NC(=O)CN(C)C(=O)c2cccc(S(=O)(=O)N3CCN(c4ccc(F)cc4)CC3)c2)c1 | 7 | . | 2 | 3 | 1 | 3 | .
Cc1ccc(C(=O)O/N=C(\c2ccccc2)c2cccnc2)cc1 | 42* | 29 | 17 | 1 | -3 | 15 | 36*
Nc1nc(-c2ccc(Br)cc2)cs1 | 56* | 34 | 31 | 32 | 2 | 44 | 46*
Cc1ccc(CCNC(=O)Cn2ncc3c([nH]c4ccccc43)c2=O)cc1 | 10 | 12 | -10 | -2 | 1 | 21 | .
CC(C)OC(=O)c1sc2nc(-c3ccccc3)ccc2c1N | 34 | 17 | 25 | -1 | 0 | 19 | .
Cc1ccc2nc(NC(=O)c3cccs3)sc2c1 | 26 | -6 | 21 | 22 | -2 | 27 | .
FC(F)(F)c1cccc(N2CCN(c3ccc4nnc(-c5ccccc5)n4n3)CC2)c1 | 49* | 19 | 6 | 31 | 2 | 20 | 21
COC(=O)c1c(NC(=O)Cc2ccccc2)sc2c1CC(C)(C)NC2(C)C | 11 | 25 | 13 | 7 | -3 | 6 | .
